Inconclusive results are not listed. Activity calls are given as the source filed them. Calls come from the whole dose curve; as a rule, active = well fitted curve in the direction sought with a large enough effect; inconclusive = small, poorly fitted or top-dose-only effect, or another doubt; inactive = no such curve, though single readings can be large or run the other way.
What follows are molecules tested against Protein phosphatase 1D (Homo sapiens) (UniProt O15297) (assay: Rhodamine-PBP qHTS Assay for Modulators of WT P53-Induced Phosphatase 1 (WIP1) (AID 1347425)). Conditions: recombinant WIP1, Rhodamine-PBP phosphate fluorescence, real-time; series mostly up to 57.5 µM.
Protein phosphatase 1D (Homo sapiens), sequence (O15297 whole entry, looked up): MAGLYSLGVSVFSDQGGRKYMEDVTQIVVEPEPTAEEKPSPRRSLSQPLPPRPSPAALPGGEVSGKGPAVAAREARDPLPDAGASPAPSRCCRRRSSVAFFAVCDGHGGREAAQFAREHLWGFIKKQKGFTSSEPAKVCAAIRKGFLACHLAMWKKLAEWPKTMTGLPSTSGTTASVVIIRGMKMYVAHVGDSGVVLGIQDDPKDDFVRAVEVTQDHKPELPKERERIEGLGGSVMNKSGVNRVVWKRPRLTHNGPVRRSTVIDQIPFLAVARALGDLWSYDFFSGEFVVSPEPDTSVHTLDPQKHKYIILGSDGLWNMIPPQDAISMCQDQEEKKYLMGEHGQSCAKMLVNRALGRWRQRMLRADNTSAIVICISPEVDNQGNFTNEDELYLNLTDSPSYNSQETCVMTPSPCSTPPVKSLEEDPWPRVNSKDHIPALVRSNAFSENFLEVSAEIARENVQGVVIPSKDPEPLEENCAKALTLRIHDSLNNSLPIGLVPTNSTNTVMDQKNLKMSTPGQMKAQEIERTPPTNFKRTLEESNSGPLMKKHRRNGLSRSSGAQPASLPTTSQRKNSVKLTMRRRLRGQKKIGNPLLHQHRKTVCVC
Description: Assay Provider (PI): Nathan Coussens Ph.D.
National Center for Advancing Translational Sciences (NCATS), Rockville, MD
National Institute of Health (NIH), Bethesda, Maryland
WT P53-Induced Phosphatase 1 (WIP1) is a member of the magnesium-dependent serine/threonine protein phosphatase (PPM) family and is induced by P53 in response to DNA damage. In several human cancers, the WIP1 protein is overexpressed, which is generally associated with a worse prognosis. Although WIP1 is an attractive therapeutic target, no potent, selective, and bioactive small-molecule modulator with favorable pharmacokinetics has been reported. Phosphatase enzymes are among the most challenging targets for small molecules because of the difficulty of achieving both modulator selectivity and bioavailability. Another major obstacle has been the availability of robust and physiologically relevant phosphatase assays that are suitable for high-throughput screening.
Here, we describe two orthogonal biochemical WIP1 activity assays that utilize phosphopeptides from native WIP1 substrates. We optimized a RapidFire MS assay to quantify the enzymatically dephosphorylated peptide reaction product in a 384-well format. Additionally, a redshifted Rhodamine-PBP fluorescence assay was optimized in a 1,536-well format to enable real-time WIP1 activity measurements through the detection of the orthogonal reaction product, Pi. We validated these two optimized assays by quantitative high-throughput screening against the National Center for Advancing Translational Sciences (NCATS) Pharmaceutical Collection and used secondary assays to confirm and evaluate inhibitors identified in the primary screen.
SEQUENCE No. (e.g., 1, 2, 3, etc.); […] (e.g., Cells, Incubation, Reagent, etc.); VALUE; DESCRIPTION
1; Reagent; 3 uL; WIP1 (6.7 nM), Rh-PBP (13.3 uM), columns 1-48
3; Library Compounds; 23 nL; NCATS Pharmaceutical Collection, column 5-48
4; Control Compounds; DMSO in column 2, GSK2830371 (57.5 uM, final) in 3-fold serial dilutions in column 3, GSK2830371 (1.15 uM, final) in column 4
5; Time; 1 hr; incubation
6; Detection; fluorescence (f0); ViewLux, excitation filter = 525 nm, emission filter = 598 nm
7; Reagent; 1 uL; VEPP-pS-QETFS (40 uM), columns 2-48
8; Detection; fluorescence (f1); ViewLux, excitation filter = 525 nm, emission filter = 598 nm
NOTES (numbers refer to sequence above)
1 & 2; Black medium binding Greiner 1536-well plates (# 789176-F); assay buffer: 50 mM Tris-HCl pH 7.5, 30 mM MgCl2, 1mM TCEP, 0.1 mM EGTA, 75 ug/mL BSA; dispensed with a BioRaptr liquid handler (Beckman Coulter).
3 & 4; Kalypsys pintool (equipped with 1536 pinhead, Wako USA) transfer. Tip wash sequence: DMSO, methanol, 3 sec vacuum dry.
5; Room temperature incubation.
7; VEPPL-pS-QETFS in assay buffer dispensed with a BioRaptr; final reaction conditions: 5 nM WIP1, 10 uM VEPPL-pS-QETFS, 10 uM Rh-PBP, 50 mM Tris-HCl pH 7.5, 30 mM MgCl2, 1 mM TCEP, 0.1 mM EGTA, 75 ug/mL BSA.
8; Measurement taken at 1 min intervals for 11 min. Delta readout = f1 - f0.
For `CC(=O)OCC1=C(C(=O)O)N2C(=O)[C@@H](N)[C@H]2SC1`, the outcome was “inactive”.
In the case of `COc1cccc(C(=O)CCN[C@@H](C)[C@H](O)c2ccccc2)c1`, the outcome is reported as “inactive”.
`C=CCC1(C(C)CC)C(=O)NC(=O)NC1=O` (stereo not given) was tested, and the outcome was “inactive”.
`COc1cccc([C@@]2(O)CCCC[C@@H]2CN(C)C)c1` was tested, and the outcome was “inactive”.
With `CC(=O)NC1CCSC1=O` (stereo not given) the outcome was “inactive”.
`COc1c2c(cc3c1OCO3)CCN(C)C2` was tested, and the outcome was “inactive”.
In the case of `C[C@]12CC[C@H]3[C@@H](CC[C@@]45O[C@H]4C(O)=C(C#N)C[C@]35C)[C@H]1CC[C@H]2O`, the outcome is reported as “inactive”.
`COC1CC(=C(c2cccs2)c2cccs2)C[N+](C)(C)C1` (stereo not given) was tested, and the outcome was “inactive”.
For `CC(C)c1c(CN(C)C(C)Cc2ccccc2)n(C)n(-c2ccccc2)c1=O` (stereo not given), the outcome was “inactive”.
In the case of `C[C@]12CC[C@@H]3c4ccc(OC(=O)N(CCCl)CCCl)cc4CC[C@H]3[C@@H]1CC[C@@H]2O`, the outcome is reported as “inactive”.
`CCC(CC)(CNC(=O)CCCO)c1cccc(OC)c1` was tested, and the outcome was “inactive”.
With `O=P1(N(CCCl)CCCl)NCCCO1` (stereo not given) the outcome was “inactive”.
With `[N-]=[N+]=CC(=O)OC[C@H](N)C(=O)O` the outcome was “inactive”.
In the case of `CCCN(CCC)C(=O)Cc1c(-c2ccc(Cl)cc2)nc2ccc(Cl)cn12`, the outcome is reported as “inactive”.
With `O=C(O)CCCc1ccc(N(CCCl)CCCl)cc1` the outcome was “inactive”.
In the case of `Nc1nc(N)nc(NC2CC2)n1`, the outcome is reported as “inactive”.
`C[C@]12CC[C@H]3[C@@H](CCC4=CC(=O)CC[C@@H]43)[C@@H]1CC[C@@H]2OC(=O)CCC1CCCCC1` was tested, and the outcome was “inactive”.
With `CN1C(=O)NC(=O)C(C)(C2=CCCCC2)C1=O` (stereo not given) the outcome was “inactive”.
With `CCN(CCO)CCn1c(Cc2ccccc2)nc2c1c(=O)n(C)c(=O)n2C` the outcome was “inactive”.
In the case of `C[C@@H]1CC2=CC(=O)CC[C@@H]2[C@H]2CC[C@@]3(C)[C@@H](CC[C@]3(C)O)[C@@H]21`, the outcome is reported as “inactive”.
For `CCOP(=S)(OCC)Oc1ccc2c(C)c(Cl)c(=O)oc2c1`, the outcome was “inactive”.
For `CN1CC[C@]23c4c5ccc(O)c4O[C@H]2[C@@H](O)CC[C@H]3[C@H]1C5`, the outcome was “inactive”.
With `Cc1ncsc1CCCl` the outcome was “inactive”.
For `Clc1ccc(C(c2ccc(Cl)cc2)C(Cl)(Cl)Cl)cc1`, the outcome was “inactive”.
`C#CC(O)(C=CCl)CC` (stereo not given) was tested, and the outcome was “inactive”.
In the case of `CC(Cc1ccccc1)NCCn1cnc2c1c(=O)n(C)c(=O)n2C` (stereo not given), the outcome is reported as “inactive”.
In the case of `CCC1(c2ccccc2)C(=O)N(COC)C(=O)N(COC)C1=O`, the outcome is reported as “inactive”.
For `C=CCN1C[C@H](C)N([C@H](c2ccc(C(=O)N(CC)CC)cc2)c2cccc(OC)c2)C[C@H]1C`, the outcome was “inactive”.
In the case of `Nc1ccccc1`, the outcome is reported as “inactive”.
With `O=C(Nc1ccc(Br)cc1)c1cc(Br)cc(Br)c1O` the outcome was “inactive”.
With `CCC(C)(C)c1ccc(O)cc1` the outcome was “inactive”.
For `COP(=S)(OC)Oc1cc(Cl)c(Cl)cc1Cl`, the outcome was “inactive”.
In the case of `CCC1(c2ccc(N)cc2)CCC(=O)NC1=O` (stereo not given), the outcome is reported as “inactive”.
In the case of `O=C1CN=C(c2ccccc2)c2cc([N+](=O)[O-])ccc2N1`, the outcome is reported as “inactive”.
For `COc1cc(CC(C)N)cc(OC)c1OC` (stereo not given), the outcome was “inactive”.
In the case of `NCCc1ccc(O)cc1`, the outcome is reported as “inactive”.
`O=C(O)c1ccc(=O)[nH]c1` was tested, and the outcome was “inactive”.
For `c1ccc(CN2CCNCC2)cc1`, the outcome was “inactive”.
With `NC1=NC(=O)C(c2ccccc2)O1` (stereo not given) the outcome was “inactive”.
For `COP(=S)(OC)Oc1ccc(SC)c(C)c1`, the outcome was “inactive”.

— PubChem BioAssay (NCATS)
